The list is not random: actives were taken first. Their share in the collection is about 19%.
TDP1 cell noCPT = qHTS for Inhibitors of human tyrosyl-DNA phosphodiesterase 1 (TDP1): qHTS in cells in absence of CPT; DT40 Tdp1-/- hTDP1 cells, no CPT, ATP luminescence, 48 h; Potency, µM (highest dose often 46.2 µM), for the others: at the top dose activity change, negative = growth inhibition, usual class: inhibitors; hit rate 15% among 420,000; further: nearly all actives have a fitted effect of over 55% in size
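Cells were dispensed at 400 per well, compounds added by pin tool, plates incubated ≥48 hr at 37 °C, then CellTiter-Glo added for 30 min at room temperature before luminescence reading. Line: DT40 Tdp1-/- complemented with hTDP1; camptothecin omitted.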
HT1080NT lethal = qHTS for induction of synthetic lethality in tumor cells producing 2HG: qHTS for the HT-1080-NT fibrosarcoma cell line; HT-1080-NT fibrosarcoma viability, CellTiter-Glo ATP luminescence, 48 h; Potency, µM (top dose mostly 46.1 µM), for inactives: at the top dose activity, negative = less viability, hits mostly cytotoxic; hit rate 1.6% among 360,000;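 further: NT is the 2HG producing partner of a matched IDH1 knockdown line; 0% = DMSO-treated cells and -100% = media-only wells without cells; nearly all actives have a fitted effect of over 55% in size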
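Viability of the 2HG-overproducing fibrosarcoma line after 48 hours of compound exposure at 37 degrees C was determined by luminescence with CellTiter-Glo, and concentration-effect curves were then fitted and categorized.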
KB-3-1 cytotox = qHTS assay for MDR1-selective chemotherapeutics: Primary screen using the parental adenocarcinoma cell KB-3-1 | KB-3-1 viability, CellTiter-Glo ATP luminescence, 72 h | Potency, µM (series often up to 46.1 µM), usual class: cytotoxic | hit rate 1.4% among 400,000; further: nearly all actives have a fitted effect of over 60% in size
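72 h, 37 °C compound treatment of KB-3-1 parental cells; CellTiter-Glo added, 10 min, luminescence read. Data corrected against DMSO-only plates and normalized before curve fitting.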
DT40 TDP1 CPT = qHTS for Inhibitors of human tyrosyl-DNA phosphodiesterase 1 (TDP1): qHTS in cells in presence of CPT; chicken DT40 Tdp1-/-;hTDP1 cells + 20 nM CPT, ATP luminescence, 48 h; Potency, µM (top dose mostly 46.2 µM), inactives show top-dose activity change, negative = growth inhibition, usual class: inhibitors; hit rate 12% among 420,000; further: nearly all actives have a fitted effect of over 55% in size
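Chicken DT40 Tdp1-/- cells stably complemented with human TDP1 were seeded at 400 cells/well in medium containing 20 nM camptothecin, exposed to pin-transferred compounds, and grown at 37 °C for at least 48 hr. Viability was read as ATP luminescence.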
KB-V1 cytotox = qHTS assay for MDR1-selective chemotherapeutics: Primary screen using the drug-selected MDR subline cells KB-V1; KB-V1 MDR cells viability, CellTiter-Glo, 72 h; Potency, µM (doses to about 46.1 µM), actives largely listed as cytotoxic; hit rate 3.4% among 400,000; AID 1347076, 2019; further: nearly all actives have a fitted effect of over 60% in size
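qHTS viability screen in drug-selected KB-V1 MDR cells: 72 h compound treatment at 37 degrees C, ATP luminescence end point.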
HT1080 IDH1KD tx = qHTS for induction of synthetic lethality in tumor cells producing 2HG: qHTS for the HT-1080-IDH1KD cell line; HT-1080 IDH1 knockdown viability, ATP luminescence, 48 h; hit rate 2% among 360,000; Potency, µM (series often up to 46.1 µM), for inactives: at the top dose activity, negative = toxicity, usual class: cytotoxic;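 further: 0% = DMSO wells and -100% = cell-free medium wells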
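In this qHTS, HT-1080 cells depleted of IDH1 are exposed for 48 h at 37 °C to compound titrations. Toxicity is scored from CellTiter-Glo luminescence, with DMSO as full viability and medium alone as none.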
Numbers without * were called inactive; i = inactive; ? = inconclusive; nt = no result given; [ ] = dose if it differs, or a comment. The call rests on the fitted dose curve; in most records, active means well fitted curve in the direction sought with a large enough effect; inconclusive means small, poorly fitted or top-dose-only effect, or another doubt; inactive means no such curve, though single readings can be large; an effect the other way counts as inactive or inconclusive. Unless noted, on the % scale 0 is the no-effect control and ±100 the full control effect; potency means the concentration at half of the fitted maximal effect.

SMILES	TDP1 cell noCPT	HT1080NT lethal	KB-3-1 cytotox	DT40 TDP1 CPT	KB-V1 cytotox	HT1080 IDH1KD tx
COc1cc(OC)c(/C=C/c2cc[n+](C)c3ccccc23)c(OC)c1	0.45µM*	nt	?	0.5µM*	i	nt
COC(=O)c1ccccc1NC(=O)CN1CCN(C(=O)c2ccco2)CC1	-28%	-7%	i	?	i	-5%
CCN(CC)CCNC(=O)c1cc(-c2ccc(Br)s2)nc2ccccc12	18µM*	18µM*	i	18µM*	?	?
Cc1ccc(C(C(=O)NC2CCCC2)N(C(=O)Cc2cccs2)c2ccc3c(c2)OCCO3)cc1 (stereo not drawn)	?	-7%	i	?	21µM*	-13%
O=C(Nc1ccccc1)c1cc(C2CCCCN2S(=O)(=O)c2ccccc2)on1 (stereo not drawn)	?	-7%	?	?	i	12%
Cc1cccc(NC(=O)CN2CCN(CC(=O)NCc3ccc(Cl)cc3Cl)CC2)c1C	?	-3%	i	23µM*	3.7µM*	11%
O=C(Cc1c(O)c2ccccc2[nH]c1=O)N(Cc1ccccc1)Cc1ccccc1	0%	-7%	i	-15%	i	4%
Cc1nn(CC(=O)Nc2ccc3c(c2)CCC3)c(C)c1[N+](=O)[O-]	-20%	-4%	i	-29%	18µM*	-5%
Cc1cc(S(=O)(=O)Nc2nc(CN3CCOCC3)nc3sc4c(c23)CCC4)ccc1F	26µM*	-15%	i	?	?	-27%
CC(CCc1ccccc1)NCC#N (stereo not drawn)	25%	7%	i	-25%	i	8%
COc1ccc(C(=O)Nc2ccc(-c3ccc(C)o3)cc2)cc1S(=O)(=O)N1CCOCC1	21µM*	nt	i	?	i	nt
CC(C)(C)Cc1c(-c2ccc(Cl)cc2)nc2c(Cl)cc(C(F)(F)F)cn12	?	17%	i	?	i	16%
O=C(Nn1c(C2CCC2)nc2ccccc2c1=O)C1CCC1	-11%	-15%[9.24 µM]	i	-6%	i	-5%
COc1cc(-c2cc(C)c3c(OC)ccc(OC)c3n2)cc2c1OCCN(C(=O)Cn1nc(C)cc1C)C2	-30%	nt	nt	1%[9.04 µM]	nt	nt
CC(C)C[C@@H](C(=O)NC1CCN(Cc2ccccc2)CC1)N1C(=O)N2CCc3c([nH]c4ccccc34)[C@@]2(C)C1=O	21µM*	?	?	12µM*	?	?
O=C1C(=Cc2cccc(O)c2O)SC(=S)N1CCCN1CCOCC1	15µM*	-3%	i	13µM*	i	-5%
O=C(C1CCCCC1)N1C[C@H](O)[C@@H](n2cc(C3CC3)nn2)C[C@@H]1c1ccccc1	0%	6%	i	-12%	i	0%
COc1ccc(-c2nn(C)c3sc(C(=O)N4CCN(c5ccccc5F)CC4)cc23)cc1OC	?	nt	i	?	i	nt
COc1cc(N2N=C(c3ccccc3)CC2c2ccccc2)c(C=O)cc1C=O (stereo not drawn)	18µM*	-3%	?	?	?	0%
Cc1cccc(C(=O)Nc2ccc3nc(SCC(=O)N4CCCC4)sc3c2)c1	16µM*	nt	nt	?	nt	nt
Oc1ccc(/C=N/Nc2cc(N3CCOCC3)nc(N3CCOCC3)n2)cc1	21µM*	?	i	16µM*	?	?
O=C(CSc1ccccc1)NNC(=O)c1ccncc1	-18%	13%	i	-3%	?	18%
Cc1ccc2nc(N3CCN(C(=O)c4ccc(F)cc4)CC3)c(C#N)cc2c1	23µM*	-1%	i	?	i	-1%
COc1ccc(NC(=O)Nc2ccc3c(c2)C(=O)N([C@@H](C)CO)C[C@@H](C)[C@@H](CN(C)S(=O)(=O)c2cn(C)cn2)O3)cc1	4%	12%	i	14%	i	9%
COC(=O)[C@@]12C[C@@H](CC(=O)NCC3CCCCC3)C(=O)N(Cc3ccco3)C1=CCC(C)(C)C2	?	?	i	?	?	-23%
SMILES	TDP1 cell noCPT	HT1080NT lethal	KB-3-1 cytotox	DT40 TDP1 CPT	KB-V1 cytotox	HT1080 IDH1KD tx
O=C(C[n+]1ccncc1)c1ccc(Br)cc1	?	nt	i	?	i	nt
Brc1ccc(CN2C3=NCCCN3c3ccccc32)cc1	?	-15%	i	16µM*	i	-20%
CCN(C(=O)Cn1c(=O)oc2cc(S(=O)(=O)N3CCCCCC3)ccc21)c1cccc(C)c1	21µM*	nt	nt	?	nt	nt
CC(C(=O)NC1CCCC1)N1CCN(S(=O)(=O)c2ccc(C(C)(C)C)cc2)CC1 (stereo not drawn)	10µM*	4%	i	21µM*	?	5%
CCOc1ccc2nc(SCC(=O)NCc3ccco3)sc2c1	23µM*	-17%	i	?	?	-20%
O=C(c1ccccc1)C1(c2ccccc2)OC1c1ccccc1 (stereo not drawn)	-26%	-5%	i	-22%	i	0%
CC(=O)C[C@@H](O)CC(=O)[C@@H]1OC(=O)CCCCCCCc2ccccc21	-11%	18%	i	-42%	i	0%
COc1ccccc1C1CN(CCNC(=O)c2sccc2Cl)Cc2ccccc2O1 (stereo not drawn)	-2%	nt	nt	-21%[9.04 µM]	nt	nt
Cc1ccc(-n2ncc3c(N4CCN(c5ccccc5)CC4)ncnc32)c(C)c1	4.6µM*	-2%	?	5.8µM*	2.3µM*	-5%
Cn1c(=O)n(C)c2cc(N3CCCCC3)c(NC(=O)Nc3ccc(Br)cc3)cc21	?	nt	i	?	?	nt
COc1ccc(Cl)cc1NC(=O)CN(C)C(=O)c1sc2ccccc2c1Cl	?	?	?	16µM*	?	?
N#Cc1cccc(NC(=O)N2CC[C@@]3(CCCNC3)C2)c1	-14%	nt	nt	-90%	nt	nt
CN(C)CCNC(=O)CN1C(=O)CCn2nc(-c3cn(C)c4ccccc34)cc21	4%	nt	i	-13%	i	nt
